Compound activity as filed in PubChem BioAssay.
Shown are actives, neighbours in structure and some others; about 20% of the full set was active somewhere.
Shiga toxin inh: blocks Shiga toxin action in Vero cells | Vero cells, Shiga toxin protein synthesis inhibition reporter | inhibition, % at 38.7 µM | 9.2% of 290,000 active; in the data active means inhibition mostly above about 28%, no sharp cut-off; inactive means mostly below about 43%; further: 0% is about no effect
Pf growth 96h: P. falciparum growth inhibition at 96 hour, primary screen for plastid delayed-death inhibitors; Potency, µM (highest dose often 28.7 µM), for inactives: top-dose activity change, negative = inhibition, usual class: inhibitors; P. falciparum luciferase reporter growth, 96 h; AID 504834; 6.9% of 320,000 active; further: potency means the concentration at half of the fitted maximal effect; on the % scale 0 is the no-effect control and ±100 the full control effect
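Erythrocytes infected with luciferase-expressing P. falciparum were dispensed at 2% hematocrit and 0.05% parasitemia (final), then incubated with compounds 96 hours at 37 C in 5% CO2. Luminescence after detection reagent addition reported growth.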
CHX counter: affects cycloheximide protein synthesis inhibition readout, counter-screen; max response, %; 12% of 300,000 active; cell reporter, cycloheximide protein synthesis inhibition counterscreen; in the data active means max response mostly above about 13%, no sharp cut-off; inactive means mostly below about 14%; further: read at 38.3 µM for the half of the compounds with a filed dose; 0% is about no effect
Pf growth 48h: P. falciparum growth inhibition at 48 hours (one generation); 5.9% of 310,000 active; Potency, µM (top dose mostly 28.7 µM), inactives show at the highest dose activity change, negative = inhibition, hits mostly inhibitors; AID 504832; P. falciparum luciferase growth in erythrocytes, 48 h; further: potency means the concentration at half of the fitted maximal effect; on the % scale 0 is the no-effect control and ±100 the full control effect
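In quantitative HTS format, infected erythrocytes bearing luciferase-reporter parasites were treated for a single generation at 37 C. Luminescence after adding detection reagent served as the growth measure.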
HCMV inh: inhibitors of human cytomegalovirus | 4.5% of 410,000 active | AID 1259415 | HFF cells, HCMV-luciferase reporter, 72 h; hits give low values | activity change, negative = inhibition, % at 57.5 µM; in the data active means activity change below about -60%; inconclusive means no clear call, values can overlap the other calls; inactive means above about -39%; further: on the % scale 0 is the no-effect control and ±100 the full control effect
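Cell-based, HFFs, 1000 cells/well, 16 h 37C; cpds in DMSO + HCMV-luc, MOI 1 PFU/cell; 72 h 37C; OneGlo luminescence after 5 min RT; norm. to buffer vs Salinomycin 10uM.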
An asterisk follows results filed as active; i = inactive; ? = inconclusive; . = not tested or not shown. Unless noted, the call rests on the fitted dose curve; in most records, active means well fitted inhibition curve with a large enough effect; inconclusive means small, poorly fitted or top-dose-only effect, or another doubt; inactive means no such curve, though single readings can be large or run the other way.

SMILES | Shiga toxin inh | Pf growth 96h | CHX counter | Pf growth 48h | HCMV inh
O=C(COc1cccc(NC(=O)c2cccc([N+](=O)[O-])c2)c1)c1ccc(Br)cc1 | 7 | 69% | 13 | 109% | -73*
C/C(N)=C(/C#N)C(=O)COC(=O)Cc1coc2ccc3ccccc3c12 | -8 | -17% | -1 | -18% | -68*
CN(C)C1C(=O)C(C(N)=O)=C(O)C2(O)C(=O)C3=C(O)c4c(O)cccc4C(C)(O)C3CC12 (centres undefined) | -7 | 0.93µM* | -3 | ? | .
N#Cc1c(N)nc(SCc2ccccc2)c(C#N)c1-c1ccco1 | 6 | 39% | 15* | ? | 14
O=C(CCC1CCCN(C(=O)c2ccoc2)C1)NCc1ccccc1F (centres undefined) | 16 | 3% | 14 | 13% | -10
Cc1ccc(Cl)c2c1NC(=O)C2=O | . | . | . | . | -12
CN(CCc1ccccc1)C(=O)c1ccc(NC(=O)Cc2cccc(NC(=O)C3CCN(C(=O)CCc4ccccc4)CC3)c2)cc1 | . | . | . | . | -26
CC12CCC(=O)C=C1CCC1C2CCC2(C)C(O)(C(=O)CO)CCC12O (centres undefined) | . | . | . | . | -65*
O=C(CS(=O)CC(=O)N(c1ccccc1)C(C(=O)NC1CCCCC1)c1ccco1)Nc1ccc(F)cc1 (centres undefined) | 9 | 7.4µM* | -5 | ? | ?
CSc1cccc(NS(=O)(=O)c2ccc3c(c2)CCN3C(C)=O)c1 | 18 | ? | -1 | . | -88*
O=C(Nc1ccc(F)cc1)Oc1ccc[nH]c1=O | 24* | 43% | 16* | 26% | ?
CCCCCC(=O)NNC(=O)c1c(O)c2ccccc2n(CC)c1=O | 59* | 10µM* | 19* | ? | ?
CCOCC(=O)N(CC)Cc1ccccc1 | -15 | -28% | -1 | 21% | -34
CN(C1CCCCC1)S(=O)(=O)c1ccc2c(c1)c(=O)c(C(=O)N1CCN(c3ccc(F)cc3)CC1)cn2C | . | . | . | . | 14
COc1ccc(O)c(C(C)(C)C)c1 | -9 | 37% | -6 | 69% | ?
O=C(CSc1nnc(CNC(=O)c2ccccc2)o1)c1ccc(Cl)cc1 | 14 | 38% | -1 | 18% | -17
Nc1nc2c(C(=O)N3CCCC3)nnn2c2ccccc12 | . | . | . | . | 12
CCN(CC)S(=O)(=O)c1ccc(C(=O)Nc2nc3c(Cl)cc(Cl)cc3s2)cc1 | . | . | . | . | 4
Cn1cnc2c(oc3ccccc32)c1=O | . | . | . | . | 19
C=CCNC(=O)c1c(Cl)cnn1-c1ccc(C)cc1 | 69* | 180% | 44* | 118% | 40
Cc1cc(C)n(C(C)CC(=O)NCc2ccc(N(C)C)cc2)n1 (centres undefined) | . | . | . | . | 8
O=C(CNC(=O)c1ccccc1F)N/N=C/c1cc(Br)ccc1OC(=O)/C=C/c1ccco1 | 37 | ? | 2 | 10µM* | -83*
Cn1cc(C(=O)c2cccc(Cl)c2)cc1C#N | -11 | -7% | 4 | 3% | -19
CN(C)S(=O)(=O)c1cc(C(=O)OCCn2cnc3c2c(=O)n(C)c(=O)n3C)ccc1Cl | -10 | -17% | 6 | ? | 13
C/C=C/C(=O)N1c2ccc(C)cc2C(C)=CC1(C)C | 10 | 40% | -3 | 90% | -12
SMILES | Shiga toxin inh | Pf growth 96h | CHX counter | Pf growth 48h | HCMV inh
CC1C/C(=C/c2ccccn2)C(=O)/C(=C/c2ccccn2)C1 (centres undefined) | -9 | ? | 10 | 2.6µM* | .
O=C(Nc1ccccc1)N1C2CCC1CC(O)(c1cccnc1)C2 (centres undefined) | -11 | 31% | 5 | ? | 60
CCN(CCNC(=O)c1ccc(CSc2nc3ccncc3[nH]2)cc1)c1ccccc1 | -2 | -24% | 4 | 10µM* | -25
COc1ccc(C(=O)C[n+]2ccc(N(C)C)cc2)cc1 | 11 | ? | 2 | 1.2µM* | -68*
CC(C)OCC(O)CN1CCN(CCN2C(=O)c3cccc4cccc(c34)C2=O)CC1 (centres undefined) | 66 | 1% | -1 | 16% | -30
CCCCOC(=O)c1cccc(NC(=O)c2cc3ccccc3o2)c1 | . | . | . | . | 67
COc1ccc(NC(=S)NC(NC(=O)c2ccccc2Cl)C(Cl)(Cl)Cl)c([N+](=O)[O-])c1 (centres undefined) | 17 | 3.7µM* | -3 | . | ?
O=C(Nc1ccc2nc(SCC(=O)N3CCc4ccccc43)sc2c1)c1ccc(F)cc1 | . | . | . | . | -63*
CNc1ncnc2c1cnn2C1CCCCO1 (centres undefined) | . | . | . | . | -18
COc1ncnc2sc(-c3ccccc3)cc12 | 82 | 17% | 66* | 179% | 31
CCn1c(SCC(=O)Nc2ncc(C(F)(F)F)cc2Cl)nnc1-c1cccc(C)c1 | -13 | -10% | -9 | 11% | 7
O=C(Nc1ccc(Oc2cccnc2)cc1)c1ccccc1F | 64 | 88% | 26* | -13% | -86*
COc1ccc(S(=O)(=O)N2CCC(Cc3ccccc3)CC2)cc1NC(C)=O | -3 | 4.7µM* | -2 | 34% | 44
O=C(Cn1c(=O)nc(-c2ccccc2)c2cc(Cl)ccc21)NCCCc1ccccc1 | . | . | . | . | 16
